From publication PMC9838217, “Structure of SALL4 zinc finger domain reveals link between AT-rich DNA binding and Okihiro syndrome”
Substitutions are numbered along the chain they refer to.

Columns and labels:
Assay in all cases: HT-SELEX; high values mean tight binding
Details in all cases: protein: recombinant; vector His6-GST; dsDNA, one strand shown
SALL4 ZFC4 WT (HT-SELEX) = molecular target: T1, SALL4 ZFC4 WT (HT-SELEX) (Mus musculus, UniProt Q8BX22 870-940)
T1 sequence: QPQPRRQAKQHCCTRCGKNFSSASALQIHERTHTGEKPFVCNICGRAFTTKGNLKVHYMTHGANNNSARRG
Method in brief: (§1)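 Purified recombinant mouse SALL4 zinc finger cluster 4 (residues 870–940, 1 µg) and library DNA (1.5 µg first cycle, 200 ng later) were incubated for 10 min at room temperature in 100 µl of 10 mM Tris–HCl pH 7.5, 50 mM NaCl, poly(dI-dC) and DTT. After Ni2+ bead capture and up to 6 triplicate cycles of selection, DNA was MiSeq-sequenced and scanned for 6-mers. Binding signal is the fold change in each canonical k-mer's read fraction relative to the initial random library.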

[1] = molecular target: T2, SALL4 ZFC4 R900W (HT-SELEX) (Mus musculus, UniProt Q8BX22 870-940, R900W)
T2 sequence: T1 sequence with R31W
Method in brief: as §1

[2] = molecular target: T3, SALL4 ZFC4 G921D (HT-SELEX) (Mus musculus, UniProt Q8BX22 870-940, G921D)
T3 sequence: T1 sequence with G52D
Method in brief: as §1

| Sequence | binding signal (SALL4 ZFC4 WT (HT-SELEX)) [fold-change vs cycle 0] | binding signal [1] [fold-change vs cycle 0] | binding signal [2] [fold-change vs cycle 0] |
| --- | --- | --- | --- |
| AATCCA | 1.41 ± 0.0345 | 1.44 ± 0.0422 | 1.37 ± 0.0637 |
| GTACCA | 0.755 ± 0.0123 | 0.835 ± 0.0283 | 0.893 ± 0.0178 |
| CTAAGC | 0.7 ± 0.0291 | 0.793 ± 0.0207 | 0.857 ± 0.014 |
| AAAAAG | 1.57 ± 0.0619 | 1.68 ± 0.0943 | 1.52 ± 0.129 |
| AGTAAA | 1.96 ± 0.143 | 2.08 ± 0.144 | 1.78 ± 0.193 |
| ATTATC | 2.31 ± 0.229 | 2.08 ± 0.177 | 1.85 ± 0.207 |
| AGCACT | 0.65 ± 0.0278 | 0.746 ± 0.0409 | 0.859 ± 0.0159 |
| GGTGAA | 0.8 ± 0.0301 | 0.905 ± 0.0496 | 0.952 ± 0.0511 |
| AAGAGC | 0.752 ± 0.0601 | 0.917 ± 0.0813 | 1.02 ± 0.0502 |
| CTGATC | 0.794 ± 0.0362 | 0.948 ± 0.0293 | 1.02 ± 0.0279 |
| ACGCAA | 0.452 ± 0.0105 | 0.521 ± 0.02 | 0.635 ± 0.0427 |
| CAGACG | 0.352 ± 0.0274 | 0.442 ± 0.0268 | 0.571 ± 0.085 |
| GAAGGC | 0.304 ± 0.0244 | 0.39 ± 0.0131 | 0.522 ± 0.0691 |
| TATGGA | 1.65 ± 0.0906 | 1.46 ± 0.0813 | 1.37 ± 0.0965 |
| AAAAGC | 0.816 ± 0.0288 | 0.899 ± 0.0164 | 0.953 ± 0.0234 |
| AAGACG | 0.635 ± 0.0182 | 0.735 ± 0.023 | 0.815 ± 0.0404 |
| CCCATA | 0.844 ± 0.0635 | 0.917 ± 0.0435 | 0.905 ± 0.0367 |
| GAAGCA | 0.667 ± 0.0348 | 0.784 ± 0.0247 | 0.88 ± 0.0121 |
| CTAAGA | 1.36 ± 0.0387 | 1.51 ± 0.0736 | 1.42 ± 0.0981 |
| AAGACA | 1.28 ± 0.0466 | 1.42 ± 0.0793 | 1.35 ± 0.0674 |

| Sequence | binding signal (SALL4 ZFC4 WT (HT-SELEX)) [fold-change vs cycle 0] | binding signal [1] [fold-change vs cycle 0] | binding signal [2] [fold-change vs cycle 0] |
| --- | --- | --- | --- |
| GTTTGA | 1.14 ± 0.0365 | 1.26 ± 0.0348 | 1.23 ± 0.0615 |
| CGTTAG | 0.723 ± 0.0258 | 0.82 ± 0.0289 | 0.902 ± 0.0446 |
| ACACCC | 0.416 ± 0.0284 | 0.506 ± 0.0389 | 0.581 ± 0.0534 |
| AATGCC | 0.502 ± 0.015 | 0.5601 ± 0.00429 | 0.704 ± 0.0636 |
| CATCCG | 0.395 ± 0.00447 | 0.448 ± 0.0185 | 0.567 ± 0.0534 |
| AATTCT | 2.05 ± 0.0669 | 1.99 ± 0.104 | 1.8 ± 0.162 |
| AACAGC | 0.555 ± 0.024 | 0.644 ± 0.0188 | 0.761 ± 0.0273 |
| AAAAGA | 1.8 ± 0.0481 | 1.94 ± 0.106 | 1.7 ± 0.125 |
| AATACA | 2.08 ± 0.131 | 1.92 ± 0.0574 | 1.74 ± 0.0979 |
| AACCGG | 0.336 ± 0.0219 | 0.391 ± 0.0169 | 0.498 ± 0.0509 |
| AAGTCT | 1.259 ± 0.00421 | 1.4 ± 0.0184 | 1.38 ± 0.0691 |
| AGTACG | 0.724 ± 0.0595 | 0.83 ± 0.0465 | 0.871 ± 0.0406 |
| CCATTA | 1.33 ± 0.0471 | 1.4 ± 0.0728 | 1.32 ± 0.097 |
| ATATGG | 1.44 ± 0.131 | 1.33 ± 0.0761 | 1.28 ± 0.0676 |
| GACCGA | 0.327 ± 0.0131 | 0.4 ± 0.0327 | 0.52 ± 0.0745 |
| TGTAAA | 1.93 ± 0.102 | 1.92 ± 0.0908 | 1.7 ± 0.134 |
| CTTGTA | 1.27 ± 0.0539 | 1.44 ± 0.0511 | 1.33 ± 0.0845 |
| GAAATA | 2.68 ± 0.193 | 1.89 ± 0.115 | 1.72 ± 0.124 |
| CAAACC | 0.669 ± 0.0487 | 0.765 ± 0.014 | 0.864 ± 0.0462 |
| AACCTC | 0.87 ± 0.0372 | 0.961 ± 0.043 | 1.02 ± 0.0516 |

| Sequence | binding signal (SALL4 ZFC4 WT (HT-SELEX)) [fold-change vs cycle 0] | binding signal [1] [fold-change vs cycle 0] | binding signal [2] [fold-change vs cycle 0] |
| --- | --- | --- | --- |
| ACCAAA | 1.09 ± 0.0301 | 1.17 ± 0.0218 | 1.18 ± 0.044 |
| AGCCTC | 0.316 ± 0.0162 | 0.401 ± 0.0165 | 0.536 ± 0.0409 |
| AATTCA | 2.33 ± 0.187 | 1.93 ± 0.125 | 1.77 ± 0.161 |
| TACGGA | 0.719 ± 0.0383 | 0.834 ± 0.0149 | 0.856 ± 0.0265 |
| AACGGG | 0.4 ± 0.0225 | 0.466 ± 0.0176 | 0.54 ± 0.0483 |
| AATGCT | 1.15 ± 0.0126 | 1.19 ± 0.0201 | 1.225 ± 0.011 |
| ACCTAA | 1.36 ± 0.0814 | 1.46 ± 0.0702 | 1.37 ± 0.0509 |
| AGGGTC | 0.434 ± 0.029 | 0.524 ± 0.0447 | 0.649 ± 0.0851 |
| TCGGAA | 0.681 ± 0.041 | 0.761 ± 0.0268 | 0.862 ± 0.0635 |
| AGGTAG | 0.817 ± 0.0419 | 0.986 ± 0.0401 | 0.998 ± 0.0166 |
| ATTAAG | 2.1 ± 0.107 | 2.09 ± 0.139 | 1.82 ± 0.22 |
| CTGGAC | 0.396 ± 0.0407 | 0.495 ± 0.0552 | 0.584 ± 0.0722 |
| AGATGC | 0.625 ± 0.0322 | 0.721 ± 0.0174 | 0.833 ± 0.0268 |
| CCACTA | 0.774 ± 0.0352 | 0.855 ± 0.0167 | 0.895 ± 0.0113 |
| CCCACA | 0.389 ± 0.0158 | 0.42 ± 0.0162 | 0.523 ± 0.0663 |
| AATTTC | 2.1 ± 0.178 | 1.76 ± 0.0861 | 1.64 ± 0.101 |
| ACTACA | 1.29 ± 0.0616 | 1.42 ± 0.0632 | 1.34 ± 0.0704 |
| ACGTCC | 0.359 ± 0.021 | 0.454 ± 0.0124 | 0.562 ± 0.0557 |
| AGTAAG | 1.58 ± 0.0246 | 1.73 ± 0.024 | 1.53 ± 0.116 |
| ACGACT | 0.624 ± 0.0259 | 0.718 ± 0.0114 | 0.813 ± 0.0216 |
